Experimental data published in the supplement of paper PMC9262897, “Low-cost anti-mycobacterial drug discovery using engineered E. coli” (Nature Communications, 2022).
Counter-ions that a name gives are not always drawn. ± gives the standard deviation of the averaged measurements.

What was measured:
Assay in all cases: growth (OD600 after 10 h); higher = more growth (less inhibition)
[1] = tested on: E. coli TESEC Alr+ wild-type control; settings: compound 0.1 mM; raw OD600 reference: median of DMSO wells 0.241, cell-free background 0.041
Experimental: (§1)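 TESEC Mtb Alr E. coli, or the Alr+ wild-type control, in 384-well plates with Prestwick library compounds at 0.1 mM and 1% DMSO, across arabinose induction levels of 1E3 to 1E7 nM. Growth is read as OD600 after 10 h at 37 °C in triplicate biological replicates.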

[2] = tested on: E. coli TESEC Mtb Alr; settings: compound 0.1 mM
Experimental: as §1

[3] = tested on: E. coli TESEC Mtb Asd; settings: compound 0.1 mM
Experimental: (§2)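 TESEC E. coli strains in which the native enzyme is deleted and replaced by arabinose-inducible Mtb Asd, DapB, CysH or TrpD, each grown in its selective medium. Strains were screened against the Prestwick library at 0.1 mM and 1% DMSO in 384-well format at low and high arabinose induction. Growth is read as OD600 after 10 h in triplicate.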

[4] = tested on: E. coli TESEC Mtb DapB; settings: compound 0.1 mM
Experimental: as §2

[5] = tested on: E. coli TESEC Alr+ wild-type control; settings: compound 0.1 mM; raw OD600 reference: median of DMSO wells 0.49, cell-free background 0.052
Experimental: (§3)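 TESEC Mtb Alr E. coli (ΔaraC ΔtolC ΔentC Δalr ΔdadX, arabinose-inducible Mtb Alr) or the Alr+ wild-type control strain, grown in defined M9-fructose medium without D-alanine in 96-well plates with Prestwick library compounds at 0.1 mM and 1% DMSO. Low Alr induction is 0.1 µM arabinose and high induction is 10 mM arabinose.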

[6] = tested on: E. coli TESEC Mtb Alr; settings: compound 0.1 mM; remark: listed apart in the source
Experimental: as §3

[7] = arabinose 1000 nM, raw OD600 reference: median of DMSO wells 0.294, cell-free background 0.041
[8] = arabinose 10000 nM, raw OD600 reference: median of DMSO wells 0.264, cell-free background 0.041
[9] = arabinose 100000 nM, raw OD600 reference: median of DMSO wells 0.201, cell-free background 0.041
[10] = arabinose 1000000 nM, raw OD600 reference: median of DMSO wells 0.193, cell-free background 0.041
[11] = arabinose 10000000 nM, raw OD600 reference: median of DMSO wells 0.146, cell-free background 0.041
[12] = arabinose induction (level): High, raw OD600 reference: median of DMSO wells 0.331, cell-free background 0.041
[13] = arabinose induction (level): Low, raw OD600 reference: median of DMSO wells 0.417, cell-free background 0.041
[14] = arabinose induction (level): High, raw OD600 reference: median of DMSO wells […], cell-free background 0.041
[15] = arabinose induction (level): Low, raw OD600 reference: median of DMSO wells 0.227, cell-free background 0.041
[16] = arabinose 100 nM, raw OD600 reference: median of DMSO wells 0.413, cell-free background 0.052
[17] = arabinose 10000000 nM, raw OD600 reference: median of DMSO wells […], cell-free background 0.052

| Structure (SMILES) | growth [1] | growth [2, 7] | growth [2, 8] | growth [2, 9] | growth [2, 10] | growth [2, 11] | growth [3, 12] | growth [3, 13] | growth [4, 14] | growth [4, 15] | growth [5] | growth [6, 16] | growth [6, 17] |
| --- | --- | --- | --- | --- | --- | --- | --- | --- | --- | --- | --- | --- | --- |
| CCC(=O)[C@@]1(C)[C@H](C)C[C@H]2[C@@H]3CCC4=CC(=O)C=C[C@]4(C)[C@H]3[C@@H](O)C[C@@]21C [Rimexolone] | 0.216 ± 0.0076 | 0.275 ± 0.019 | 0.248 ± 0.0084 | 0.139 ± 0.005 | 0.148 ± 0.0067 | 0.132 ± 0.0029 | 0.203 ± 0.03 | 0.41 ± 0.047 | 0.197 ± 0.0062 | 0.209 ± 0.026 | 0.459 ± 0.021 | 0.414 ± 0.019 | 0.365 ± 0.038 |
| CNS(=O)(=O)Cc1ccc2[nH]cc(CCN(C)C)c2c1 [Sumatriptan succinate] | 0.226 ± 0.0042 | 0.298 ± 0.019 | 0.258 ± 0.0057 | 0.2 ± 0.024 | 0.193 ± 0.0067 | 0.137 ± 0.0028 | 0.372 ± 0.026 | 0.503 ± 0.03 | 0.206 ± 0.018 | 0.221 ± 0.028 | 0.441 ± 0.017 | 0.417 ± 0.0056 | 0.353 ± 0.0071 |
| CC(=O)O[C@H]1C[C@@]2(C)[C@@H](C[C@@H](O)[C@H]3[C@@]4(C)CC[C@@H](O)[C@@H](C)[C@@H]4CC[C@@]32C)/C1=C(\CCC=C(C)C)C(=O)O [Fusidic acid sodium salt] | 0.04197 ± 0.0004 | 0.0422 ± 0.00097 | 0.0411 ± 0.001 | 0.0429 ± 0.0003 | 0.0403 ± 0.00017 | 0.04237 ± 0.00032 | 0.0498 ± 0.0038 | 0.0478 ± 0.0026 | 0.0536 ± 0.0022 | 0.052 ± 0.0007 | 0.05317 ± 0.00047 | 0.11 ± 0.0058 | 0.0515 ± 0.00085 |
| Cc1ccc(/C(=C\CN2CCCC2)c2ccccn2)cc1 [Triprolidine hydrochloride] | 0.223 ± 0.0078 | 0.27 ± 0.014 | 0.257 ± 0.0035 | 0.213 ± 0.017 | 0.176 ± 0.0043 | 0.141 ± 0.005 | 0.264 ± 0.029 | 0.427 ± 0.05 | 0.165 ± 0.0066 | 0.214 ± 0.055 | 0.464 ± 0.026 | 0.41 ± 0.0077 | 0.368 ± 0.019 |
| O=C1c2cccc3c2[C@H](CCC3)CN1[C@@H]1CN2CCC1CC2 [Palonosetron hydrochloride] | 0.212 ± 0.017 | 0.281 ± 0.0041 | 0.263 ± 0.013 | 0.177 ± 0.01 | 0.165 ± 0.0085 | 0.151 ± 0.0037 | 0.267 ± 0.049 | 0.279 ± 0.045 | 0.198 ± 0.0067 | 0.235 ± 0.02 | 0.601 ± 0.042 | 0.417 ± 0.011 | 0.307 ± 0.022 |
| O=C(O)CCCC[C@@H]1SC[C@@H]2NC(=O)N[C@@H]21 [Biotin] | 0.257 ± 0.0089 | 0.309 ± 0.0092 | 0.265 ± 0.016 | 0.217 ± 0.028 | 0.206 ± 0.018 | 0.145 ± 0.0046 | 0.347 ± 0.05 | 0.418 ± 0.045 | 0.18 ± 0.0081 | 0.208 ± 0.022 | 0.615 ± 0.056 | 0.408 ± 0.0076 | 0.354 ± 0.014 |
| CN(C(=O)CN(CCO)CC(=O)N(C)C(C)(C)Cc1ccccc1)C(C)(C)Cc1ccccc1 [Oxethazaine] | 0.0424 ± 0.0038 | 0.0404 ± 0.001 | 0.03963 ± 0.00015 | 0.0411 ± 0.00087 | 0.03937 ± 0.00015 | 0.0411 ± 0.0013 | 0.179 ± 0.014 | 0.25 ± 0.037 | 0.187 ± 0.031 | 0.202 ± 0.05 | 0.0484 ± 0.00076 | 0.165 ± 0.2 | 0.0514 ± 0.00058 |
| Cc1ncc([N+](=O)[O-])n1CCO [Metronidazole] | 0.244 ± 0.0028 | 0.291 ± 0.014 | 0.264 ± 0.0049 | 0.221 ± 0.036 | 0.177 ± 0.0036 | 0.144 ± 0.0031 | 0.378 ± 0.03 | 0.378 ± 0.013 | 0.202 ± 0.015 | 0.264 ± 0.052 | 0.426 ± 0.033 | 0.394 ± 0.021 | 0.347 ± 0.038 |
| CC(=O)SCC(Cc1ccccc1)C(=O)NCC(=O)OCc1ccccc1 (stereo not drawn) [Racecadotril] | 0.183 ± 0.0055 | 0.26 ± 0.016 | 0.241 ± 0.011 | 0.23 ± 0.022 | 0.132 ± 0.0014 | 0.189 ± 0.0054 | 0.28 ± 0.053 | 0.215 ± 0.013 | 0.172 ± 0.012 | 0.24 ± 0.023 | 0.502 ± 0.028 | 0.398 ± 0.0054 | 0.298 ± 0.0095 |
| COC(=O)Nc1nc2cc(C(=O)c3ccc(F)cc3)ccc2[nH]1 [Flubendazol] | 0.249 ± 0.026 | 0.307 ± 0.032 | 0.2591 ± 0.00086 | 0.197 ± 0.028 | 0.191 ± 0.0051 | 0.141 ± 0.0081 | 0.43 ± 0.019 | 0.491 ± 0.029 | 0.2 ± 0.01 | 0.231 ± 0.03 | 0.6 ± 0.078 | 0.414 ± 0.018 | 0.435 ± 0.011 |
| COC(c1ccccc1)(c1ccccc1)[C@H](Oc1nc(C)cc(C)n1)C(=O)O [Ambrisentan] | 0.217 ± 0.0053 | 0.28 ± 0.0015 | 0.285 ± 0.0062 | 0.177 ± 0.024 | 0.224 ± 0.0037 | 0.13 ± 0.0029 | 0.284 ± 0.072 | 0.315 ± 0.053 | 0.191 ± 0.016 | 0.234 ± 0.021 | 0.535 ± 0.022 | 0.41 ± 0.008 | 0.354 ± 0.015 |
| CN1CCC(=C2c3ccccc3C=Cc3ccccc32)CC1 [Cyproheptadine hydrochloride] | 0.145 ± 0.0056 | 0.163 ± 0.02 | 0.16 ± 0.0079 | 0.12 ± 0.0049 | 0.0596 ± 0.00044 | 0.0772 ± 0.00078 | 0.15 ± 0.0059 | 0.186 ± 0.0032 | 0.175 ± 0.015 | 0.192 ± 0.011 | 0.452 ± 0.11 | 0.4129 ± 0.0017 | 0.276 ± 0.016 |
| CN(C)c1ccc(O)c2c1C[C@H]1C[C@H]3[C@H](N(C)C)C(=O)C(C(N)=O)=C(O)[C@@]3(O)C(=O)C1=C2O [Minocycline hydrochloride] | 0.0402 ± 0.00064 | 0.0422 ± 0.00083 | 0.0402 ± 0.00026 | 0.0426 ± 0.00055 | 0.0397 ± 0.00075 | 0.0426 ± 0.00067 | 0.06847 ± 0.00055 | 0.0692 ± 0.0029 | 0.0606 ± 0.01 | 0.0519 ± 0.0019 | 0.0527 ± 0.00085 | 0.0623 ± 0.0026 | 0.0637 ± 0.0055 |
| O=C(C1CCCCC1)N1CC(=O)N2CCc3ccccc3C2C1 (stereo not drawn) [Praziquantel] | 0.207 ± 0.0042 | 0.251 ± 0.0052 | 0.237 ± 0.015 | 0.214 ± 0.021 | 0.167 ± 0.01 | 0.141 ± 0.0052 | 0.391 ± 0.074 | 0.278 ± 0.026 | 0.174 ± 0.0068 | 0.21 ± 0.027 | 0.447 ± 0.019 | 0.382 ± 0.0029 | 0.37 ± 0.025 |
| N=C(N)NC(=O)c1nc(Cl)c(N)nc1N [Amiloride hydrochloride dihydrate] | 0.236 ± 0.012 | 0.291 ± 0.021 | 0.257 ± 0.003 | 0.255 ± 0.016 | 0.181 ± 0.0048 | 0.15 ± 0.0063 | 0.387 ± 0.036 | 0.428 ± 0.033 | 0.203 ± 0.0053 | 0.278 ± 0.035 | 0.497 ± 0.071 | 0.407 ± 0.014 | 0.392 ± 0.015 |
| O=C1NCCN1CCN1CCC(c2cn(-c3ccc(F)cc3)c3ccc(Cl)cc23)CC1 [Sertindole] | 0.0429 ± 0.0029 | 0.04057 ± 0.00035 | 0.04073 ± 0.00025 | 0.0409 ± 0.0004 | 0.04 ± 0.0001 | 0.0443 ± 0.0027 | 0.0531 ± 0.0039 | 0.0504 ± 0.003 | 0.102 ± 0.09 | 0.0562 ± 0.012 | 0.0474 ± 0.001 | 0.167 ± 0.2 | 0.0524 ± 0.00098 |
